Test systems include HCT-15 colon; HT29 colon; SNB-75 CNS; SNB-19 CNS; U251 CNS; PC-3 prostate; SK-MEL-5 melanoma; UACC-62 melanoma; LOX IMVI melanoma; SK-MEL-28 melanoma; SK-MEL-2 melanoma; EKVX NSCLC; SN12C renal; UO-31 renal; TK-10 renal; ACHN renal; A498 renal; CCRF-CEM leukemia; MOLT-4 leukemia; SR leukemia.
What all share (experiment): NCI-60 one-dose screen, 48 h (100 = growth as untreated, 0 = no growth, -100 = all killed)
Settings in all cases: 10 µM unless noted

Results on eight compounds are retold here after PubChem BioAssay (NCI).

Molecules are shown by their SMILES. Compounds without any hit were thinned out: in the full panel of roughly 83,000, 20% have a hit.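 Cells were grown in 96-well plates and exposed to the test compound at a single concentration for 48 hours; results are reported as percent growth, with values below 10 considered active.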 Unmarked numbers belong to inactive results. Active and inactive are the calls of the source.

With `O=C(Nc1ccc2ncnc(Nc3ccc(F)c(Cl)c3)c2c1)c1ccccc1`, the growth was 52.1% with HCT-15 colon; 79% with HT29 colon; 28.5% in the assay on SNB-75 CNS; 76.8% in the assay on SNB-19 CNS; 42.8% in the assay on U251 CNS; 72.7% in the assay on PC-3 prostate. In addition, the growth is 86.5% with SK-MEL-5 melanoma; 92.2% in the assay with UACC-62 melanoma; 63.9% with LOX IMVI melanoma; 97.5% in the assay on SK-MEL-28 melanoma; 87.5% in the assay on SK-MEL-2 melanoma; 61.2% in the assay with EKVX NSCLC. The growth is 71.2% in the assay with SN12C renal; 63.3% in the assay with UO-31 renal; 36.8% in the assay with TK-10 renal; 37% with ACHN renal; 67.6% in the assay with A498 renal; 98.6% with CCRF-CEM leukemia. Also, the results for the growth in the assay on MOLT-4 leukemia and with SR leukemia were 63.4% and 66.7%, respectively.

For the compound `CCOC(=O)c1c(C)nc2c(c1N)/C(=C/c1cccs1)C(=O)N2c1ccc(OC)cc1`, the growth in the assay on HCT-15 colon is 72.8%; in the assay with HT29 colon, 51.3%; with SNB-75 CNS, 30.6%; in the assay with SNB-19 CNS, 42.2%; in the assay on U251 CNS, 12.4%; in the assay with PC-3 prostate it was 35%. In addition, the growth with SK-MEL-5 melanoma was 45.7%; in the assay with UACC-62 melanoma, 38.3%; in the assay on LOX IMVI melanoma it was 37.6%; in the assay on SK-MEL-28 melanoma it was 37%; in the assay on SK-MEL-2 melanoma, 33%; in the assay on EKVX NSCLC, 49.8%. For the same compound, the growth was 39.4% in the assay with SN12C renal; 16.5% in the assay with UO-31 renal; 35.7% in the assay on TK-10 renal; 31.5% in the assay on ACHN renal; 35.1% in the assay on A498 renal; 92.2% with CCRF-CEM leukemia. Besides, the growth was 80.5% with MOLT-4 leukemia and 55.8% in the assay with SR leukemia.

Regarding `O=C(/C(=C/c1ccc([N+](=O)[O-])cc1)SCc1ccccc1)c1ccc(Cl)cc1`, the growth is 34.3% in the assay on HCT-15 colon; 52% in the assay on HT29 colon; 85% in the assay with SNB-75 CNS; 70.6% in the assay with SNB-19 CNS; 61.6% in the assay on U251 CNS; 60.9% with PC-3 prostate. In addition, the growth in the assay with SK-MEL-5 melanoma is 73%; in the assay on UACC-62 melanoma, 9.57% (active); with LOX IMVI melanoma, 32.6%; with SK-MEL-28 melanoma it was 94.6%; with SK-MEL-2 melanoma, 84.5%; in the assay with EKVX NSCLC it was 72.6%. Besides, the growth in the assay with SN12C renal was -25.4% (active); in the assay with UO-31 renal, 59.5%; in the assay with TK-10 renal, 103%; in the assay on ACHN renal, 76.5%; in the assay with A498 renal it was 76.5%; in the assay on CCRF-CEM leukemia it was 9.82% (active). Besides, the growth in the assay on MOLT-4 leukemia was 13.5%; in the assay on SR leukemia, -1.55% (active).

With `CCN(CC)c1ccc2c(c1)Oc1nc(N)c(C#N)c(N)c1C2Sc1ccc(OC)cc1` (stereo not given), the growth in the assay on HCT-15 colon is 2.89% (active); in the assay with HT29 colon it was -61.6% (active); in the assay on SNB-75 CNS, -10% (active); with SNB-19 CNS, 20.9%; with U251 CNS it was -36.4% (active); with PC-3 prostate, 1.15% (active). The growth was 1.93% (active) in the assay on SK-MEL-5 melanoma; -16.9% (active) with UACC-62 melanoma; -63.6% (active) in the assay on LOX IMVI melanoma; 29.3% with SK-MEL-28 melanoma; -61.2% (active) with SK-MEL-2 melanoma; 4.46% (active) with EKVX NSCLC. For the same compound, the growth is 4.18% (active) with SN12C renal; -44.7% (active) with UO-31 renal; 23.1% in the assay with TK-10 renal; 32.2% in the assay on ACHN renal; 106% with A498 renal; 0.612% (active) with CCRF-CEM leukemia. Besides, the results for the growth with MOLT-4 leukemia and in the assay on SR leukemia were 2.47% (active) and -9.3% (active), respectively.

In the case of `CCOC(=O)c1sc(/N=C2\NC(=O)/C(=C/c3ccc(N4CCN(C)CC4)cc3)S2)nc1C`, the growth in the assay with HCT-15 colon is 95.9%; in the assay with HT29 colon, 86.9%; in the assay on SNB-75 CNS, 101%; with SNB-19 CNS it was 104%; with U251 CNS it was 106%; in the assay with PC-3 prostate, 102%. For the same compound, the growth is 98% in the assay with SK-MEL-5 melanoma; 113% in the assay on UACC-62 melanoma; 65.7% in the assay on LOX IMVI melanoma; 113% in the assay with SK-MEL-28 melanoma; 98% with SK-MEL-2 melanoma; 96.7% in the assay on EKVX NSCLC. In addition, the growth in the assay on SN12C renal is 111%; in the assay with UO-31 renal, 84.6%; with TK-10 renal, 116%; in the assay on ACHN renal it was 108%; with A498 renal it was 111%; with CCRF-CEM leukemia it was 91.7%. The values for the growth in the assay with MOLT-4 leukemia and in the assay with SR leukemia were 88.9% and 101%, respectively.

With `CNc1cccc2c1C(=O)c1cccc(N)c1C2=O`, the growth was 58.6% in the assay on HCT-15 colon; 71.2% in the assay on HT29 colon; 71.5% with SNB-75 CNS; 84.2% in the assay on SNB-19 CNS; 29.6% in the assay with U251 CNS; 40.7% in the assay with PC-3 prostate. Moreover, the growth in the assay on SK-MEL-5 melanoma is 88%; in the assay on UACC-62 melanoma it was 77.3%; in the assay on LOX IMVI melanoma, 79.1%; in the assay on SK-MEL-28 melanoma it was 96.3%; in the assay on SK-MEL-2 melanoma, 63.7%; with EKVX NSCLC, 37.9%. The growth in the assay on SN12C renal is 91%; in the assay with UO-31 renal, 62.1%; in the assay on TK-10 renal it was 25.8%; in the assay on ACHN renal it was 72.2%; in the assay on A498 renal it was 65%; with CCRF-CEM leukemia, 20.5%. Moreover, the growth was 29.4% in the assay with MOLT-4 leukemia and 9.01% (active) with SR leukemia.

As for `COc1ccc2oc(=O)cc(-c3c(C#N)c(N)n4nc(N)c(C#N)c4c3C#N)c2c1`, the growth in the assay with HCT-15 colon was 102%; in the assay with HT29 colon it was 90.7%; with SNB-75 CNS it was 116%; with SNB-19 CNS, 112%; with U251 CNS, 101%; in the assay with PC-3 prostate, 104%. In addition, the growth is 99% with SK-MEL-5 melanoma; 107% with UACC-62 melanoma; 95% in the assay on LOX IMVI melanoma; 107% with SK-MEL-28 melanoma; 91.7% with SK-MEL-2 melanoma; 100% with EKVX NSCLC. Further, the growth with SN12C renal is 103%; in the assay with UO-31 renal it was 94.4%; with TK-10 renal it was 90.4%; with ACHN renal, 101%; in the assay on A498 renal, 113%; with CCRF-CEM leukemia, 106%. Further, the growth in the assay with MOLT-4 leukemia was 86%; in the assay on SR leukemia it was 115%.

`COC(=O)c1nc(-c2ccccc2)oc1S(=O)(=O)n1nc(C)cc1N`: the growth in the assay with HCT-15 colon was 46.9%; with HT29 colon it was 17.5%; in the assay with SNB-75 CNS it was 82.3%; in the assay on SNB-19 CNS, 96.6%; in the assay on U251 CNS, 101%; with PC-3 prostate it was 104%. The growth with SK-MEL-5 melanoma is 92.3%; with UACC-62 melanoma it was 89.4%; in the assay on LOX IMVI melanoma, 76.8%; with SK-MEL-28 melanoma, 87.4%; with SK-MEL-2 melanoma, 80.3%; with EKVX NSCLC it was 87.8%. The growth was 58.5% in the assay on SN12C renal; 51.4% in the assay with UO-31 renal; 73.5% in the assay on TK-10 renal; -86.2% (active) with ACHN renal; 99.9% in the assay with A498 renal; 9.2% (active) in the assay on CCRF-CEM leukemia. Further, the growth with MOLT-4 leukemia was 14.6%; in the assay on SR leukemia it was 3.74% (active).
